Source: PubChem (Paczesny and Yang Labs, IUPUI and University of Michigan)
This is one part of a sample in which hits are shown more often than they occur.
ST2 IL33 inh = IL1RL1 inhibition. 78,000 tested, 2.3% active. AlphaLISA ST2-Fc/biotin-IL-33 interaction, 1 h. inhibition, % for hits at 17 µM; in the data active = inhibition above about 30%
Target sequence (Q01638 whole entry, looked up): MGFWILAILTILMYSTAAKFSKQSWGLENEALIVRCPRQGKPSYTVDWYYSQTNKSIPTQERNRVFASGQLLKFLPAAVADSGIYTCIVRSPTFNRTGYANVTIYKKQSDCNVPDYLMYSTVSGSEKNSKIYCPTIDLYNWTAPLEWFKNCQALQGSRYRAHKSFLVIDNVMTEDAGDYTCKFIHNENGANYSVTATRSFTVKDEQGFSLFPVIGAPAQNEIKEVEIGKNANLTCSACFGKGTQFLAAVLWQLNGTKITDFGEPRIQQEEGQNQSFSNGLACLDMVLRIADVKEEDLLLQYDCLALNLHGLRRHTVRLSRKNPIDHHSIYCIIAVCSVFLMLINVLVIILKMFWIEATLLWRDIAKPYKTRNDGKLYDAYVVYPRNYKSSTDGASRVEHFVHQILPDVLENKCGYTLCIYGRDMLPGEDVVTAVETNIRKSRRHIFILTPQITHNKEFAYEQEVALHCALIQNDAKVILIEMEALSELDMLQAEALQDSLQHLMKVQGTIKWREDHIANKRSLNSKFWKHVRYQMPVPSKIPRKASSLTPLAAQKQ
Hits are given with their value; . = inactive.

SMILES	ST2 IL33 inh
CCOC(=O)c1c(-c2ccccc2)oc2ccc(OC)cc12	.
COc1ccc(C(=O)NC[C@H]2O[C@@H](CO)[C@@H](O)[C@H]2N2CCN(c3cccc(C(F)(F)F)c3)CC2)cc1	.
CN1CCN(c2nc3c(c(=O)n(C)c(=O)n3C)n2Cc2ccc(Cl)c(Cl)c2)CC1	.
COc1ccc(-n2c(SCC(N)=O)nc3c([nH]c4ccccc43)c2=O)cc1	.
CCC(C(=O)N1Cc2cnc(-c3ccccc3)nc2C1)N1CCOCC1 (stereo not drawn)	.
COc1ccc(S(=O)(=O)N(CC(=O)NC2CCCC2)c2ccc(Cl)cc2)cc1	.
Cc1ccc(N=Cc2c(Nc3cccc(Cl)c3)nc3c(C)cccn3c2=O)cc1	.
CCN1CCN(Cc2c(C)[nH]c3c(C)cc(C)cc3c2=O)CC1	.
O=C(c1cncnc1)N1C[C@@H]2C[C@H](C1)c1ccc(-c3ccc(OC(F)(F)F)cc3)c(=O)n1C2	.
O=C1C(=Cc2ccc(Br)o2)C(=O)c2ccccc21	52%
Cc1cc(C)cc(-n2c(CCCC(=O)O)nc3cccnc32)c1	.
COc1ccc(CNC(=O)c2cc3cc4ccc(OC)cc4nc3s2)c(OC)c1	.
CC1CCCC[C@H]2C(=O)C=C[C@H](O)[C@@H]2CC(=O)O1 (stereo partly drawn)	46%
Cc1ccc(C2=N/C(=C\c3ccco3)C(=O)O2)cc1[N+](=O)[O-]	.
CC1=C(C(=O)Nc2ccccc2C)C(c2cccs2)C(C#N)=C(SCC(N)=O)N1 (stereo not drawn)	.
Cc1cccc(/C=C2\NC(=O)N(Cc3ccc(Cl)cc3)C2=O)c1	.
COc1ccc(N2CSC3=C(C#N)C(c4ccccc4OC)CC(=O)N3C2)cc1 (stereo not drawn)	.
COc1cc2c(cc1OC)C(C(=O)NCC1CCCO1)C(c1cccs1)N(C)C2=O (stereo not drawn)	.
Cc1cc(C)nc(SCC(O)COc2ccc(Cl)cc2)n1 (stereo not drawn)	.
COc1ccc(CCNc2oc(COc3ccccc3C)nc2C#N)cc1	38%
CN(C)S(=O)(=O)c1cc([N+](=O)[O-])ccc1N1CCCCCC1	.
Cc1ccc(/C=C2\N=C(c3ccccc3C)OC2=O)o1	65.0%
Cc1ccc2c(C)ccc(O)c2n1	31%
CCOc1cc(/C=C2/C=C(c3ccc(C)cc3)OC2=O)ccc1O	31%
O=C(c1cc(-c2ccccc2)nc2ccccc12)N1CCN(Cc2ccc3c(c2)OCO3)CC1	.
SMILES	ST2 IL33 inh
Cc1ccc(N=c2oc3ccc(Br)cc3cc2C(N)=O)cc1	.
N#C/C(=C\c1cccc(Br)c1)c1nc2ccccc2[nH]1	.
Cc1cc(N2CCN(C)CC2)nc2ccc(NC(=O)CCC(=O)NCc3cccs3)cc12	.
Cc1ccsc1CNc1ccc(C(=O)N2C[C@H](OC(C)C)[C@@H](O)C2)cc1	.
O=C1NC(=O)N(c2ccccc2)C(=O)C1C(c1ccccc1)c1ccccc1 (stereo not drawn)	.
O=C(Nc1cccc(Cl)c1)c1cccs1	.
O=C(O)c1ccc(O)c(C=Nc2cccc(-c3nc4ccccc4o3)c2)c1	.
Cc1ccc(S(=O)(=O)N2CN3CN(C2)CN(S(=O)(=O)c2ccc(C)cc2)C3)cc1	46.0%
CCC1=C(c2ccc(OC)cc2)S(=O)(=O)N(CC(=O)NCc2cccc(OC)c2)C1=O	.
CCOC(=O)C1CCCN(C(=O)c2cn(CC)c(=O)c3cc(OC)c(OC)cc23)C1 (stereo not drawn)	.
CCOc1ccc(C(=O)Nc2nc3ccc4sc(C)nc4c3s2)cc1	.
COc1ccc(/C=c2\sc3n(c2=O)CN(c2cccc(F)c2)CN=3)cc1OC	.
Cc1ccc(OCC(=O)Nc2ccc(C)cc2[N+](=O)[O-])c(C)c1	.
COc1ccc(NC2CCCN(C(=O)/C=C/c3cccc(Cl)c3)C2)cc1OC (stereo not drawn)	.
O=C(Nc1ccc([N+](=O)[O-])cc1)c1cc(I)ccc1Cl	.
Cc1ccc(S(=O)(=O)N(Cc2ccc([N+](=O)[O-])cc2)C(C)(C)C)cc1	.
O=C1c2ccccc2C(=O)N1CNc1ccccc1F	.
O=C1CCc2cc(S(=O)(=O)Nc3ccc4c(c3)OCCO4)ccc2N1	.
N#CC1=C2SCN(c3ccc(F)cc3)CN2C(=O)CC1c1ccccc1F (stereo not drawn)	.
Cc1cccc(N(CC(=O)Nc2ccc(F)cc2)S(=O)(=O)c2ccccc2)c1C	38.0%
O=C(NCc1ccc(F)cc1)c1cc(C2CC2)on1	.
O=[N+]([O-])c1ccc(N2CCN(Cc3ccccc3)CC2)c(S(=O)(=O)N2CCOCC2)c1	.
CCOc1ccc(N2CC(NC(=O)C3CC3)CC2=O)cc1 (stereo not drawn)	.
N#Cc1ccccc1S(=O)(=O)N[C@H]1CO[C@H]2[C@@H]1OC[C@H]2OC(=O)Nc1cccc2ccccc12	.
COc1ccc(CC2CN(C(=O)c3cc(C)oc3C)CCO2)cc1 (stereo not drawn)	.
CCc1cccc(C)c1NC(=O)c1ccc(C)c(Cl)c1	.
COc1ccccc1NCc1cccs1	32%
CCc1ccccc1N(C)C(=O)CCc1nc(-c2ccc(C)cc2)no1	.
